Measured values published in PubChem BioAssay (NCATS).
A number with no mark means an inactive call. Records with an inconclusive call do not appear. Activity calls are given as the source filed them. Unless noted, calls come from the whole dose curve; as a rule, active = well fitted curve in the direction sought with a large enough effect; inconclusive = small, poorly fitted or top-dose-only effect, or another doubt; inactive = no such curve, though single readings can be large; an effect the other way counts as inactive or inconclusive.

What was measured:
[1] = target: Lysosomal acid glucosylceramidase (Homo sapiens) (UniProt P04062); assay: Glucocerebrosidase-p2 (AID 348; in the data active = potency below about 10 µM; note: potency is the fitted concentration of half-maximal effect); details: purified GBA, blue fluorogenic substrate, 40 min
Procedure, shortened: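 Normal human glucocerebrosidase (0.2 nM) with blue fluorogenic substrate (80 uM final) in citrate/phosphate pH 5.9 with 10mM sodium taurocholate, 0.01% tween-20; 40 min RT, NaOH/glycine stop; fluorescence Ex 365/Em 440; AC50 from a titration from 0.6 nM upwards.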

[2] = AP1 Signaling Pathway (AID 357; active = well fitted curve in either direction with a large enough effect, not every such curve was filed as active; note: % is set by controls: 0 for no effect and ±100 for the full control effect); details: ME-180 AP-1-bla reporter, EGF-induced, beta-lactamase ratio, 5 h; at 7.69 µM (top of the series) unless noted
Procedure, shortened: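 ME-180 cells with beta-lactamase reporter under AP-1 response element, stimulated with EC50 EGF; compounds tested in titration series, 5 h at 37 °C. CCF4 substrate added 2.5 h at room temperature; 460/530 nm emission ratio gave %activity and AC50.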

[3] = target: Cytochrome P450 1A2 (Homo sapiens) (UniProt P05177); assay: p450-cyp1a2 (AID 410; calls by dose curve; note: potency is the fitted concentration of half-maximal effect)
Procedure, shortened: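 Read-out is luminescence from luciferin produced by CYP1A2 demethylation of Luciferin-ME (100uM, at Km). Detection reagent stopped the 60 min NADPH-dependent reaction; signals were normalized to 57 uM furafylline.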

[4] = NFAT Signaling Pathway (AID 444; active = well fitted curve in either direction with a large enough effect, not every such curve was filed as active;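 note: carbachol stimulus at about its EC50 of 1 µM final; % is set by controls: 0 for no effect and ±100 for the full control effect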); details: Jurkat NFAT-bla M1, carbachol, beta-lactamase ratio, 5 h; at 7.69 µM (top of the series) unless noted
Procedure, shortened: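 Jurkat cells carrying an NFAT-driven β-lactamase reporter and co-transfected muscarinic M1 receptor were treated with compound plus carbachol (1 uM final, an EC50 level) for 5 h at 37 °C. CCF4 loading followed for 1 h at RT; 460/530 nm ratio gave %activity.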

[5] = Stat Signaling Pathway (AID 446; active = well fitted curve in either direction with a large enough effect, not every such curve was filed as active;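 note: ME-180 cervical cancer cells given 40 pM IL-6 alongside compound; SIE-controlled beta-lactamase reporter measured as 460/530 nm FRET emission ratio; % is set by controls: 0 for no effect and ±100 for the full control effect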); details: ME-180 (cervical carcinoma) SIE beta-lactamase reporter, IL-6 stimulated, 5 h; at 7.69 µM (top of the series) unless noted
Procedure, shortened: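 Overnight-plated ME-180 cells bearing a STAT Inducible Element beta-lactamase reporter; 5 h co-exposure to compound and 40 pM IL-6; values normalized to 300 pM IL-6 and 125 nM JAK inhibitor controls.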

[6] = target: Glucocorticoid receptor (Homo sapiens) (UniProt P04150); assay: GR-GFP Redistribution (AID 450;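 active = compounds whose dose series gives a full or clear partial fitted curve of increased nuclear translocation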; note: potency is the fitted concentration of half-maximal effect); details: U2OS GR-GFP nuclear translocation, laser cytometry, 2 h
[7] = target: Glucocorticoid receptor (Homo sapiens) (UniProt P04150); assay: GR-EFC Redistribution (AID 451; calls by dose curve; note: potency is the fitted concentration of half-maximal effect); details: CHO-K1 GR-EFC translocation, beta-gal luminescence, 2 h
Procedure, shortened: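 CHO-K1 cells stably expressing nuclear-localized β-gal enzyme acceptor and GR fused C-terminally to the enzyme donor fragment; ligand-driven nuclear translocation restores β-gal by complementation. Compounds titrated up to 46 uM final, 2 h at 37 °C; luminescence read.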

[8] = target: Mitogen-activated protein kinase 10 (Mus musculus) (UniProt Q61831); assay: JNK3 AlphaScreen Assay (AID 530; active = well fitted curve in either direction with a large enough effect, not every such curve was filed as active;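 note: kinase came from lysate of stimulated human HepG2 cells; signal reports phosphorylation of biotinylated GST-cJun 1-79 at Ser73 with 10 µM ATP; % is set by controls: 0 for no effect and ±100 for the full control effect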)
Procedure, shortened: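 Biotinylated GST-cJun(1-79) served as substrate for JNK3 in HepG2 lysates stimulated with IL-1beta and TNF-alpha. ATP was 10 uM final, pH 7.6. Ser73 phosphorylation was quantified by AlphaScreen (680 nm excitation).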

[9] = target: 3',5'-cyclic-AMP phosphodiesterase 4B (Homo sapiens) (UniProt Q07343); assay: qHTS Assay for Inhibitors of PDE-IV (AID 607; active = well fitted activation curve with a large enough effect in the main read-out, with a control signal flat, not every such curve was filed as active; note: % of control where 0% means no effect)
Procedure, shortened: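 Live HEK293 cells with a modified cyclic nucleotide-gated (CNG) channel report intracellular cAMP via membrane-potential dye fluorescence (ex 535/em 590 nm). Endogenous PDE-IV was targeted. Compounds were tested at up to 22.9 uM final; RO 20-1724 100 uM served as control.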

[10] = target: Dual specificity protein kinase CLK4 (Homo sapiens) (UniProt Q9HAZ1); assay: qHTS Assay for Inhibitors of CDC-like Kinase 4 (Kinase-Glo Assay) (AID 1770); note: nearly all actives have a fitted effect of over 65% in size; note: potency is the fitted concentration of half-maximal effect
Procedure, shortened: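 25 nM Clk4 with 100 uM RS repeat peptide and 1 uM ATP (final) in Tris pH7.5, 10 mM MgCl2, 4.5 h at room temperature. Remaining ATP measured by Kinase-Glo luciferase luminescence.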

[11] = target: Dual specificity protein kinase CLK4 (Homo sapiens) (UniProt Q9HAZ1); assay: qHTS Assay for Inhibitors of CDC-like Kinase 4 (ADP-FP Assay) (AID 1795);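 note: recombinant human CLK4 phosphorylating RS repeat peptide at 1 µM ATP; % is set by controls: 0 for no effect and ±100 for the full control effect; nearly all actives have a fitted effect of over 60% in size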
Procedure, shortened: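 Recombinant Clk4 (6.25 nM) phosphorylated 100 uM RS repeat peptide with 1 uM ATP in 25 mM Tris pH 7.5, 10 mM MgCl2, 0.5 mM EGTA, 2.5 mM DTT, 0.01% Triton X-100 for 1 h. ADP was detected by Transcreener ADP2 competitive fluorescence polarization after 30 min at room temperature.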

[12] = target: Ubiquitin carboxyl-terminal hydrolase 1 (Homo sapiens) (UniProt O94782); assay: Inhibitors of USP1/UAF1: Pilot qHTS (AID 504865);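 note: rhodamine fluorescence freed from ubiquitin-rhodamine substrate followed over time; top concentration of the series differs between compounds; % is set by controls: 0 for no effect and ±100 for the full control effect; nearly all actives have a fitted effect of over 35% in size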
Procedure, shortened: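 USP1/UAF1 complex at 1 nM preincubated 15 min at room temperature with compound, then Ub-Rho substrate added at 150 nM final. Fluorescence (480/540 nm) read kinetically in 50 mM HEPES pH 7.8, 0.5 mM EDTA, 1 mM TCEP, 0.1 mg/ml BSA, 0.01% Tween-20.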

[13] = Primary qHTS for small molecule stabilizers of the endoplasmic reticulum resident proteome: Secreted ER Calcium Modulated Protein (SERCaMP) assay (AID 1508630); note: % is set by controls: 0 for no effect and ±100 for the full control effect
Procedure, shortened: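 The SH-SY5Y reporter protocol was run at 3 concentrations up to 38.3 uM (primary) or 11 concentrations (follow-up): 16 h compound, 100 nM thapsigargin for 4 h, then extracellular luciferase luminescence.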

[14] = target: Cytochrome P450 3A4 (Homo sapiens) (UniProt P08684); assay: qHTS Assay for Activators of Cytochrome P450 3A4 (AID 885); note: nearly all actives have a fitted effect of over 65% in size
Procedure, shortened: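 Using 20nM recombinant human CYP3A4 in potassium phosphate (200mM), substrate Luciferin-PPXE at 25uM, luminescent luciferin detection followed a 60-min RT NADPH reaction; data scaled to 57 uM ketoconazole.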

[15] = target: Dual specificity protein kinase CLK4 (Homo sapiens) (UniProt Q9HAZ1); assay: qHTS Assay for Inhibitors of CDC-like Kinase 4 (ADP-Glo Assay) (AID 1771); note: nearly all actives have a fitted effect of over 70% in size; note: potency is the fitted concentration of half-maximal effect
Procedure, shortened: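 In this ADP-Glo format, 1 uM ATP and 100 uM RS peptide served as substrates for 25 nM Clk4 in Mg2+/EGTA/DTT/Triton buffer; reactions ran 1 hr at room temperature before luminescent ADP quantification.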

[16] = target: Cytochrome P450 3A4 (Homo sapiens) (UniProt P08684); assay: qHTS Assay for Inhibitors and Substrates of Cytochrome P450 3A4 (AID 884); note: potency is the fitted concentration of half-maximal effect; nearly all actives have a fitted effect of over 50% in size
Procedure, shortened: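 Luminescent readout of luciferin produced by CYP3A4 (20 nM) dealkylation of Luciferin-PPXE, 25 uM (its KM). NADPH-driven reaction ran 60 min at RT after 10 min compound preincubation; data scaled to 57 uM ketoconazole as 100% inhibition.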

[17] = target: Cytochrome P450 2C19 (Homo sapiens) (UniProt P33261); assay: qHTS Assay for Inhibitors and Substrates of Cytochrome P450 2C19 (AID 899); note: potency is the fitted concentration of half-maximal effect; nearly all actives have a fitted effect of over 60% in size
Procedure, shortened: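 Human CYP2C19 (5nM) with Luciferin-H EGE at 10uM (its KM) in 50mM KPO4 was preincubated with compound for 10 min at 37C. NADPH regeneration started a 60 min 37C reaction. Luciferin was read by luminescence, normalized to 57uM ketoconazole.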

Sequence of Ubiquitin carboxyl-terminal hydrolase 1 (Homo sapiens) (O94782 whole entry, looked up): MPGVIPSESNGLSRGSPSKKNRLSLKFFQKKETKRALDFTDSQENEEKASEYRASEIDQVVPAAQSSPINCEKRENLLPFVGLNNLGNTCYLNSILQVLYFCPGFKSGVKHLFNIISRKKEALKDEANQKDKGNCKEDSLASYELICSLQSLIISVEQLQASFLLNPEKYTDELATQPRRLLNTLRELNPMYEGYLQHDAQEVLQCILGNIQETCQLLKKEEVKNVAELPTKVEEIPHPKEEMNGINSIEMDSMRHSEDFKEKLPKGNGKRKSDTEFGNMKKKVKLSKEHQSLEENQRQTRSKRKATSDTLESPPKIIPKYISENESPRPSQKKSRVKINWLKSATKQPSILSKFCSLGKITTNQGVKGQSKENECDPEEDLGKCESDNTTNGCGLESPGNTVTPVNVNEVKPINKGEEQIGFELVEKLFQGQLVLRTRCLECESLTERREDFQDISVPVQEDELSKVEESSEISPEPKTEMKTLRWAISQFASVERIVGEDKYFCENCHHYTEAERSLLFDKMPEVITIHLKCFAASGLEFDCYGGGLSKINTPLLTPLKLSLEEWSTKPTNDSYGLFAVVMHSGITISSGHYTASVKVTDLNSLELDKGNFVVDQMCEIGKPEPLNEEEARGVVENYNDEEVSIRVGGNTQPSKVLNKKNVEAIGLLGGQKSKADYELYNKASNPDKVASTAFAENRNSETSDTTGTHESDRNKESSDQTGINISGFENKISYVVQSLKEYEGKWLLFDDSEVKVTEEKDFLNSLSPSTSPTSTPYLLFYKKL
Sequence of Dual specificity protein kinase CLK4 (Homo sapiens) (Q9HAZ1 whole entry, looked up): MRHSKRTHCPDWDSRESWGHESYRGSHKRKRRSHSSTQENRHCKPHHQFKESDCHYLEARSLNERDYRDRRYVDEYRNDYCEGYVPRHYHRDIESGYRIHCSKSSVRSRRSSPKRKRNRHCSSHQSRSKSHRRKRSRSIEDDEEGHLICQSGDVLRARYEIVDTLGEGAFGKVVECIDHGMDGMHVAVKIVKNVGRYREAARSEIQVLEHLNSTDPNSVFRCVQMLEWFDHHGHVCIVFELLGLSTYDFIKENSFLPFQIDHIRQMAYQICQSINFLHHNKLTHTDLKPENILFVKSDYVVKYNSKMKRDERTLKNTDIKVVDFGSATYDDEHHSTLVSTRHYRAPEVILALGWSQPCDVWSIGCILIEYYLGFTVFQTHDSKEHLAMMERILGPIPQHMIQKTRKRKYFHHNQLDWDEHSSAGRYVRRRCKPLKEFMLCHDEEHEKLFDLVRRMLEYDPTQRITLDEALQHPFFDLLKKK
Sequence of Cytochrome P450 3A4 (Homo sapiens) (P08684 whole entry, looked up): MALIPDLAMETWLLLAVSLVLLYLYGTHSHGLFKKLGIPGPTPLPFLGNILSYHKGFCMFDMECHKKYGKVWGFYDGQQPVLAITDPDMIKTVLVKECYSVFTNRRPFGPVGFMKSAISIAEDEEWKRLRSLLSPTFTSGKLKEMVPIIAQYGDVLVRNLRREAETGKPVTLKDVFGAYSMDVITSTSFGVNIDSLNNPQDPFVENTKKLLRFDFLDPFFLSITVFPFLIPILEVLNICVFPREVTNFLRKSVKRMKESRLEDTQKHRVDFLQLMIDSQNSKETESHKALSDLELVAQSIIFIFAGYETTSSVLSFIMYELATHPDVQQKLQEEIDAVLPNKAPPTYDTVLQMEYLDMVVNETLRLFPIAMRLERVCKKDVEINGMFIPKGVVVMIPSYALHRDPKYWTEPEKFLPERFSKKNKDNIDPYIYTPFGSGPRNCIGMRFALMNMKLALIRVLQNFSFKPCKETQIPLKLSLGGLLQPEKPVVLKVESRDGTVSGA
Sequence of Cytochrome P450 1A2 (Homo sapiens) (P05177 whole entry, looked up): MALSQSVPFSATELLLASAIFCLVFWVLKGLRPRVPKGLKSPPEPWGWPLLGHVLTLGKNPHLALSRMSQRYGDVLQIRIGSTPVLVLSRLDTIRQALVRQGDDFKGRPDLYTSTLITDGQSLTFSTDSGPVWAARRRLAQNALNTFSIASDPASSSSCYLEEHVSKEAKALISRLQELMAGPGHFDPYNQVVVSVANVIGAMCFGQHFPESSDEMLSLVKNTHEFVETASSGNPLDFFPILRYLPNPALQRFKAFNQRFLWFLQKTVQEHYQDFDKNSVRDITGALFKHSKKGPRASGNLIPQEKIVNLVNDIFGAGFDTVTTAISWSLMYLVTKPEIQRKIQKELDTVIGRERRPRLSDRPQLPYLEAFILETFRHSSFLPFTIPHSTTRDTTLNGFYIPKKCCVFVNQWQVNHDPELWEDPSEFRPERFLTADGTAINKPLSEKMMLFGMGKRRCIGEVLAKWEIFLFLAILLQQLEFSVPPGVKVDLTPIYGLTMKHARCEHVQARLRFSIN
Sequence of 3',5'-cyclic-AMP phosphodiesterase 4B (Homo sapiens) (Q07343 whole entry, looked up): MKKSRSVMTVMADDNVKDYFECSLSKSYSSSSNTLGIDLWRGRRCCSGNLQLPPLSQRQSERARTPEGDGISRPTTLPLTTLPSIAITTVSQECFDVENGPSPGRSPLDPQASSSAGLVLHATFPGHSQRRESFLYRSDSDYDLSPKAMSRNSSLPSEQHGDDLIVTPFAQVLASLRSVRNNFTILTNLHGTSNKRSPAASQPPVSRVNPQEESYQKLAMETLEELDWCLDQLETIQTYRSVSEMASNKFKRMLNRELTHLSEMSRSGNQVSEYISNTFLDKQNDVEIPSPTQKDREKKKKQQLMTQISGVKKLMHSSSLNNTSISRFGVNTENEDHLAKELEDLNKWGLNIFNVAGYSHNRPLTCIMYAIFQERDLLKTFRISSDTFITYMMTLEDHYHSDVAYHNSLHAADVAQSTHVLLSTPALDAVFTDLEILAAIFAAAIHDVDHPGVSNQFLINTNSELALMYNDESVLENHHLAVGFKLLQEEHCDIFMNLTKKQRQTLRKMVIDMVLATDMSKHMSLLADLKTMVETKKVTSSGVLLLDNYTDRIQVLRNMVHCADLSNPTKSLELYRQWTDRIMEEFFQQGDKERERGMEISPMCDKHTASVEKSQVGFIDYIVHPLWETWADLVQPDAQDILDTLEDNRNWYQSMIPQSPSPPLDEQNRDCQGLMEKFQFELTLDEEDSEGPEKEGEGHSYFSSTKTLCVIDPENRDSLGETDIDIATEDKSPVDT
Sequence of Glucocorticoid receptor (Homo sapiens) (P04150 whole entry, looked up, the tested form may be a part): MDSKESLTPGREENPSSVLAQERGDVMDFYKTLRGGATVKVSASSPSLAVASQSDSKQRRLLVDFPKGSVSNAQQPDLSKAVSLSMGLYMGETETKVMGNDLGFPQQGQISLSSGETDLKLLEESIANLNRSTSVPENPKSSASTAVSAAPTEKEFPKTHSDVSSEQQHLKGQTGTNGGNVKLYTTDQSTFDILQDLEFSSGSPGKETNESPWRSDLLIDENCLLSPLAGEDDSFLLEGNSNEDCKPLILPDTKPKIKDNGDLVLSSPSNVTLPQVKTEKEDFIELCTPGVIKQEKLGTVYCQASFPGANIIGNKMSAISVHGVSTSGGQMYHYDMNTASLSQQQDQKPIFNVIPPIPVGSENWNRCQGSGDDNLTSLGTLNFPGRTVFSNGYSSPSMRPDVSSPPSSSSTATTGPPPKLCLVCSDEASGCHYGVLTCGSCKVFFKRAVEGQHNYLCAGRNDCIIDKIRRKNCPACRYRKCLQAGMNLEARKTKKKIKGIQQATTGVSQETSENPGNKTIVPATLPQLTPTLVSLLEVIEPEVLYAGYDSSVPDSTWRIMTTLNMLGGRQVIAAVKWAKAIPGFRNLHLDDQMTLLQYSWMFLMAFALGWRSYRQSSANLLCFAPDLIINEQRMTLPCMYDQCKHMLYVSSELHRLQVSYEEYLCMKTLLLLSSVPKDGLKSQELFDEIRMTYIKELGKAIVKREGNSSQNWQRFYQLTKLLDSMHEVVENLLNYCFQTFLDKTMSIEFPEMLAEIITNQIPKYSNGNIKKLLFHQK
Sequence of Lysosomal acid glucosylceramidase (Homo sapiens) (P04062 whole entry, looked up): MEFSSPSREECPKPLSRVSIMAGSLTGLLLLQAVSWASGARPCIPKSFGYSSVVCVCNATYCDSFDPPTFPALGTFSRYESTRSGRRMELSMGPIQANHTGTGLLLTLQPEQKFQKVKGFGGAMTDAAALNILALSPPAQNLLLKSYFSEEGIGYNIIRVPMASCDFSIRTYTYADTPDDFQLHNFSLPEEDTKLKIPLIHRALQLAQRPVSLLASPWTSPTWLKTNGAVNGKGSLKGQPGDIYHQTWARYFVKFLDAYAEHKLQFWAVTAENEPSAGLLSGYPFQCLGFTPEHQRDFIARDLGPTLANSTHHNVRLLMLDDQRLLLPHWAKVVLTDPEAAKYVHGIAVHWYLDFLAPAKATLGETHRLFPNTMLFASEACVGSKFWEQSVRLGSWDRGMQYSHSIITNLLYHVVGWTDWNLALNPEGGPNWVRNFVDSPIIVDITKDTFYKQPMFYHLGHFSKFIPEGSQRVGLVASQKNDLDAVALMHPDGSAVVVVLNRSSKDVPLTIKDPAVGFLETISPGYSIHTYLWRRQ
Sequence of Cytochrome P450 2C19 (Homo sapiens) (P33261 whole entry, looked up): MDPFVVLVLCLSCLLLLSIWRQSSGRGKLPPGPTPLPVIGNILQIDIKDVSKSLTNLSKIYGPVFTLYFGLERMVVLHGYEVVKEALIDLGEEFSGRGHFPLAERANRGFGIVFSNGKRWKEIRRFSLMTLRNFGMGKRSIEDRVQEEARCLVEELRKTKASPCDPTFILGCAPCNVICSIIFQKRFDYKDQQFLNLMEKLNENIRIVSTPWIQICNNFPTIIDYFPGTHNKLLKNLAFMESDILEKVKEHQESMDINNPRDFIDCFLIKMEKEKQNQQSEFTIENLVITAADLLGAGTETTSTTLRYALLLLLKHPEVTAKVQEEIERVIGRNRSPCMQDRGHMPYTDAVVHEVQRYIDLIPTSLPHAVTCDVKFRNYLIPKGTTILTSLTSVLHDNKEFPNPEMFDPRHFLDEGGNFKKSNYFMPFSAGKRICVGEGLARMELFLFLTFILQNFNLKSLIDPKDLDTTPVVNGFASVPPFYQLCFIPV

**Q.** Which Potency [1] does the source give for CCNc1ncc2nc(C)c(=O)n(C[C@H]3CCCO3)c2n1 here?
**A.** > 11.4 µM

**Q.** What about the activity change, negative = inhibition [2] of the same compound?
**A.** 3.27%

**Q.** What about the Potency [3] of the same compound?
**A.** 3.98 µM (active)

**Q.** What about the activity change, negative = inhibition [4] of the same compound?
**A.** -7.96%

**Q.** And the activity, negative = inhibition [5]?
**A.** -8.96%

**Q.** What about the Potency [6] of the same compound?
**A.** > 9.22 µM

**Q.** And the Potency [7]?
**A.** > 46 µM

**Q.** What about the Potency [8] of the same compound?
**A.** inactive

**Q.** What about the Potency [9] of the same compound?
**A.** inactive

**Q.** And the Potency [10]?
**A.** inactive

**Q.** And the Potency [11]?
**A.** inactive

**Q.** What about the Potency [12] of the same compound?
**A.** inactive

**Q.** And the outcome [13]?
**A.** inactive

**Q.** Which activity change, negative = inhibition [2] does the source give for CNc1ncnc2ccc(-c3ccccc3C#N)cc12 here?
**A.** 21.4%

**Q.** What about the Potency [3] of the same compound?
**A.** 1 µM (active)

**Q.** And the activity change, negative = inhibition [4]?
**A.** 23.3%

**Q.** And the activity, negative = inhibition [5]?
**A.** -1.74%

**Q.** And the Potency [6]?
**A.** > 46 µM

**Q.** And the Potency [7]?
**A.** > 46 µM

**Q.** What about the Potency [8] of the same compound?
**A.** inactive

**Q.** What about the Potency [9] of the same compound?
**A.** inactive

**Q.** What about the Potency [14] of the same compound?
**A.** inactive

**Q.** And the Potency [10]?
**A.** 6.31 µM (active)

**Q.** What about the Potency [15] of the same compound?
**A.** 7.08 µM (active)

**Q.** And the Potency [12]?
**A.** inactive

**Q.** What about the outcome [13] of the same compound?
**A.** inactive

**Q.** Which Potency [1] does the source give for N#Cc1cccc(-c2cncnc2NCc2cccnc2)c1 here?
**A.** > 11.4 µM

**Q.** And the activity change, negative = inhibition [2]?
**A.** 13%

**Q.** What about the Potency [3] of the same compound?
**A.** 5.01 µM (active)

**Q.** What about the activity change, negative = inhibition [4] of the same compound?
**A.** -3.61%

**Q.** What about the activity, negative = inhibition [5] of the same compound?
**A.** 6.63%

**Q.** What about the Potency [6] of the same compound?
**A.** > 46 µM

**Q.** What about the Potency [7] of the same compound?
**A.** > 46 µM

**Q.** What about the Potency [8] of the same compound?
**A.** inactive

**Q.** What about the Potency [9] of the same compound?
**A.** inactive

**Q.** What about the Potency [16] of the same compound?
**A.** 1.26 µM (active)

**Q.** And the Potency [14]?
**A.** inactive

**Q.** What about the Potency [17] of the same compound?
**A.** 3.98 µM (active)

**Q.** And the Potency [10]?
**A.** inactive

**Q.** What about the Potency [11] of the same compound?
**A.** inactive

**Q.** What about the Potency [12] of the same compound?
**A.** inactive

**Q.** What about the outcome [13] of the same compound?
**A.** inactive

**Q.** Which results are given for COc1ccc2[nH]cc(CCNc3ccnc(-c4ccccc4Cl)n3)c2c1?
**A.** activity change, negative = inhibition [2]: -9.46%; Potency [3]: 0.398 µM (active); activity change, negative = inhibition [4]: 5.21%; activity, negative = inhibition [5]: -20.6%; Potency [6]: > 46 µM; Potency [7]: > 46 µM; Potency [9]: inactive; Potency [16]: 2 µM (active); Potency [14]: inactive; Potency [10]: 22.4 µM (active); Potency [15]: 22.4 µM (active); Potency [12]: inactive; outcome [13]: inactive

**Q.** For COc1ccc(Oc2ncc3nc(-c4ccc(F)cc4)c(=O)n(C4CC4)c3n2)cc1, which Potency [1] is on record?
**A.** > 11.4 µM

**Q.** And the activity change, negative = inhibition [2]?
**A.** 0.828%

**Q.** What about the activity, negative = inhibition [5] of the same compound?
**A.** 14.5%

**Q.** And the Potency [6]?
**A.** > 9.22 µM

**Q.** And the Potency [7]?
**A.** > 46 µM

**Q.** And the Potency [8]?
**A.** inactive

**Q.** And the Potency [9]?
**A.** inactive

**Q.** And the Potency [10]?
**A.** inactive

**Q.** What about the Potency [15] of the same compound?
**A.** inactive

**Q.** And the Potency [12]?
**A.** inactive

**Q.** What about the outcome [13] of the same compound?
**A.** inactive

**Q.** What does the source list for N#Cc1cccc(-c2nccc(NCc3cccnc3)n2)c1?
**A.** Potency [1]: > 11.4 µM; Potency [3]: 0.251 µM (active); activity change, negative = inhibition [4]: 16.5%; activity, negative = inhibition [5]: 0.752%; Potency [6]: > 46 µM; Potency [7]: > 46 µM; Potency [8]: inactive; Potency [16]: 0.794 µM (active); Potency [14]: inactive; Potency [10]: 14.1 µM (active); Potency [15]: 14.1 µM (active); Potency [12]: inactive; outcome [13]: inactive
